# Assay results reported in PubChem BioAssay AID1645855 (Buhrlage Lab, Dana-Farber Cancer Institute and Novartis …, 2021).
# In all, about 47,000 compounds went through this assay and about 3,100 (6.6%) were called active. Cut-off read from the data, not from the text of the source: active = inhibition above about 30%; inactive = the rest. The full list was thinned out, with actives kept by preference.
# Target: Ubiquitin carboxyl-terminal hydrolase 17-like protein 5 (Homo sapiens) (UniProt A8MUK1)
# Sequence (A8MUK1 whole entry, looked up): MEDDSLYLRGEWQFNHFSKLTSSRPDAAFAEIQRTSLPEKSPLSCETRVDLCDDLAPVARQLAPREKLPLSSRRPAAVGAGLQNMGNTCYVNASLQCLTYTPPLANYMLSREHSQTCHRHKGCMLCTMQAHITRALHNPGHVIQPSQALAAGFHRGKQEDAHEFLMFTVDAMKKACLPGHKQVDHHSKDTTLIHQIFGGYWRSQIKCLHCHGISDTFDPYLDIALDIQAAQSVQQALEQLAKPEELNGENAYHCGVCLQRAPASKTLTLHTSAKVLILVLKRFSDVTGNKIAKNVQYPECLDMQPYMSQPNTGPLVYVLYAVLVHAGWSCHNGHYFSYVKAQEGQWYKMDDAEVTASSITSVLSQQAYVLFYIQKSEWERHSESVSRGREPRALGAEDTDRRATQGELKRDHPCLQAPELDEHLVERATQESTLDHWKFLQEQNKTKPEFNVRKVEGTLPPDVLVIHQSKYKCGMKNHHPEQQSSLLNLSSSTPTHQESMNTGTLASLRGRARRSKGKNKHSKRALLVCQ
# Experiment: blocks human USP17 ubiquitin-rhodamine cleavage (AID 1645855)
# Settings: purified USP17, Ub-rhodamine cleavage fluorescence, 3 h; at 50 µM; active compounds read high
row,SMILES,inhibition
1,Cc1ccc(-c2cc(=O)[nH]c(NCc3ccccc3)n2)cc1,-6.42% (inactive)
2,COc1ccc(C(=O)Nc2ccc(N)cn2)cc1,12% (inactive)
3,O=C(CN1CCC(c2nc(-c3ccccc3)no2)CC1)Nc1ccccc1,-26.4% (inactive)
4,Cc1ccc(S(=O)(=O)NC2=NC(c3ccccc3)c3cc(Cl)ccc3N2)cc1 (stereo not given),10.4% (inactive)
5,O=C(c1ccco1)[C@@H]1[C@@H]2C(=O)N(c3cccc([N+](=O)[O-])c3)C(=O)[C@@H]2C2c3ccccc3C=CN21 (stereo not given in full),-7.36% (inactive)
6,N#Cc1ccccc1NC(=O)c1cccc2c1SCCC2=O,8.87% (inactive)
7,CC(O)CNc1ncnc2c1oc1nc(C(C)C)c3c(c12)CCC3 (stereo not given),3.5% (inactive)
8,COc1cc(O)sc1C=Nc1ccc(Oc2ccccc2)cc1,9.93% (inactive)
9,COC(=O)COc1cccc2c(=O)n(CC(=O)N3CCc4ccccc43)ccc12,35.8% (active)
10,COc1ccccc1NC(=O)Nc1ccc(CCc2nc3ccccc3[nH]2)cc1,-12.4% (inactive)
11,CCN(CC)S(=O)(=O)c1cc(C(=O)Nc2ccc(-c3cn4ccsc4n3)cc2)ccc1Cl,16.3% (inactive)
12,COC(=O)c1ccc(NC(=O)CSc2nnc(C(C)Oc3ccccc3)n2C)cc1 (stereo not given),5.22% (inactive)
13,CC(C)c1ccc(NC(=O)CCC(=O)N(c2ccccc2)c2ccccc2)cc1,6.5% (inactive)
14,O=C(CCc1nc2sc3c(c2c(=O)[nH]1)CCCC3)Nc1ccc(F)cc1,2.56% (inactive)
15,COc1cccc(NC(=O)C2Cc3ccccc3N2C(=O)c2ccccc2)c1 (stereo not given),57.8% (active)
16,CC(C)NC(=O)CN1C(=O)CC(C)Sc2ccc(S(=O)(=O)N3CCCCC3)cc21 (stereo not given),43.8% (active)
17,COc1ccc(C(=O)Nc2cc(=O)[nH]c3nc(Cc4ccccc4)nn23)cc1,-0.0855% (inactive)
18,CN1C[C@@H](NC(=O)c2ccc(F)cc2)C[C@H]1c1nc(-c2cccnc2)no1,-2.42% (inactive)
19,CN1CCN(c2nc3c(s2)CN(C(=O)c2ccccc2)CC3)CC1,-15.2% (inactive)
20,CNC(=O)C1CCN(c2nc3ccc(-c4ccccc4F)nc3s2)CC1,15.7% (inactive)
21,O=C(c1cccnc1)N1CC[C@@H]2CNS(=O)(=O)[C@@H]2CC1,-5.34% (inactive)
22,CC(=O)N1CCc2cc(S(=O)(=O)Nc3ccccc3N3CCN(C)CC3)ccc21,-8.21% (inactive)
23,CC1=C(c2ccc(Cl)cc2)S(=O)(=O)NC1=NCC(=O)NC1CCCC1,20.9% (inactive)
24,Oc1cccc2nc3c(O)cccc3nc12,96.1% (active)
25,CCc1nnc(NC(=O)c2cc(-c3ccc(C)c(C)c3O)n[nH]2)s1,16.7% (inactive)
26,COc1ccc(-c2noc(CN(C3CCCCC3)S(=O)(=O)c3ccc(OC)cc3)n2)cc1,4.09% (inactive)
27,Cc1ccc(NC(=O)c2ccc3c(c2)N(S(C)(=O)=O)CC3)cc1C,-24.5% (inactive)
28,Cc1cccc(C2=NC3(CCN(CC(=O)Nc4ccccc4C)CC3)NC2=O)c1,-42.3% (inactive)

row,SMILES,inhibition
1,O=C(O)COCC(=O)Nc1scc2c1c(=O)oc1ccccc12,15.1% (inactive)
2,Cc1nnc(N2CCN(C(c3ccccc3)c3ccccc3)CC2)[nH]c1=O,-0.696% (inactive)
3,Cc1ccc(F)cc1NC(=O)CN(C)Cc1ccc2c(c1)OCO2,1.53% (inactive)
4,CCOc1ccccc1NC(=O)Cc1cccs1,43.3% (active)
5,O=C(COc1cccc2ccc(N3CCC(Cc4ccccc4)CC3)nc12)NCc1ccc(F)cc1,35.1% (active)
6,CN(CC(=O)Nc1ccc(F)cc1Cl)Cc1ccc2c(c1)OCO2,-5.43% (inactive)
7,CC(CCc1ccccc1)NC(=O)COC(=O)c1ccc2[nH]c3c(c2c1)CCCC3 (stereo not given),15.2% (inactive)
8,CC(C)C(=O)Nc1nc2cc(NS(=O)(=O)c3ccccc3)ccc2s1,4.36% (inactive)
9,O=C(NC1CC1)c1cccc(OCC2CCCN(C(=O)c3cc(F)ccc3F)C2)c1 (stereo not given),-3.72% (inactive)
10,COc1ccccc1Cn1cnc2c([nH]c3cc(OC)c(OC)cc32)c1=O,58% (active)
11,Cc1ccc(NC(=O)NCc2nnnn2-c2ccccc2)cc1C,-3.49% (inactive)
12,COc1ccc(-c2nc(N(Cc3ccccc3)C(=O)CN3CCOCC3)sc2C)cc1,-13.9% (inactive)
13,O=C(CSc1ncc(-c2ccc(F)cc2)[nH]1)N1CCCC1,2.63% (inactive)
14,O=C(NCc1ccc2c(c1)OCO2)c1ccc(CS(=O)c2ccc(Cl)cc2)o1 (stereo not given),-0.0116% (inactive)
15,CCC1(c2ccccc2)NC(=O)N(CC(=O)Nc2ccc(C)c([N+](=O)[O-])c2)C1=O (stereo not given),-6.64% (inactive)
16,O=C(NCc1ccccc1)c1c(O)c2cnn(Cc3ccccc3)c2[nH]c1=O,33.7% (active)
17,COc1ccc(NC(=O)c2ccnc(Nc3ccc(OC)cc3)c2)cc1,68.7% (active)
18,CCc1cccc(C)c1NC(=O)C1=Cc2cc(OC)ccc2OC1,-6.4% (inactive)
19,Cc1nc2ccccc2c(=O)n1CC(=O)N1CCCc2ccccc21,4.34% (inactive)
20,O=C(CN1CCC(Nc2nc3c(c(=O)[nH]2)CCCC3)CC1)Nc1ccccc1[N+](=O)[O-],14% (inactive)
21,O=C(Cn1cccc(S(=O)(=O)N2CCCC2)c1=O)Nc1ccccc1,-38% (inactive)
22,Cc1cccc(C)c1NS(=O)(=O)c1ccc(N2CCCC2=O)cc1,-8.71% (inactive)
23,Cc1ccc(S(=O)(=O)N2C(=O)CCC2C(=O)N2CCCC2)cc1C (stereo not given),-4.46% (inactive)
24,COCCCN1CC(=O)N2C(c3cccc([N+](=O)[O-])c3)c3[nH]c4ccccc4c3C[C@@H]2C1=O (stereo not given in full),-12.6% (inactive)
25,COc1cccc(N2CCN(C(=O)Nc3ccc4c(c3)NC(=O)CO4)CC2)c1,45% (active)
26,O=c1c2ccccc2n(Cc2ccccc2Cl)c(=O)n1Cc1ccco1,-8.56% (inactive)
27,Cn1c(CCNC(=O)c2ccc(C(C)(C)C)cc2)nc2cccnc21,-167% (inactive)
